CHT block: human CHT choline transport inhibition; B-score at 10 µM; Q9GZV3; CHT-expressing cells, membrane potential dye, choline response; active compounds read low; AID 488975; hit rate 0.86% among 310,000;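 active = B-score over 3 SD under the library average, and starting fluorescence ratio not unusually high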;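 note: choline stimulus applied at its EC90 after an EC20 pre-addition; B-score computed on integrated fluorescence ratio after choline addition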
Target sequence (Q9GZV3 whole entry, looked up): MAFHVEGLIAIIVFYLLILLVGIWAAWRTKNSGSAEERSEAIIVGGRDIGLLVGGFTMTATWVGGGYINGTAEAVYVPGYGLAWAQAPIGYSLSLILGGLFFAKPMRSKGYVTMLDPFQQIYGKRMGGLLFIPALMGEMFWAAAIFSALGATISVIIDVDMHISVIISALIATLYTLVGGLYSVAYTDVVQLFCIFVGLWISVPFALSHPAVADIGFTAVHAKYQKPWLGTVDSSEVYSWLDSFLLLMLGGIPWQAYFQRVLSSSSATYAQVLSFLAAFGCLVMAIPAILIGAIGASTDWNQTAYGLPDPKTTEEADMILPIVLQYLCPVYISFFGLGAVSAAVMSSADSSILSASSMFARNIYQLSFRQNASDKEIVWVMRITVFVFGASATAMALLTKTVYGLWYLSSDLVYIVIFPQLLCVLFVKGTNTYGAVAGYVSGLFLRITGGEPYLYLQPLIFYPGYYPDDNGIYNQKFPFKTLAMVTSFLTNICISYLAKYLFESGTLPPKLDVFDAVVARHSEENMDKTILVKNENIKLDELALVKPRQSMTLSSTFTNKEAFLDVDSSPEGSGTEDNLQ
MIN6 prolif: inducers of beta-cell replication in MIN6 cells. MIN6 cells proliferation, ATPlite luminescence, 48 h; cells starved in 0.2% serum; 100% = growth in 10% serum. proliferation, % at 10 µM. hit rate 0.29% among 330,000. AID 2380;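 active = compounds whose signal lies at least 3.5 SD above the mean of all wells on their plate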
TAG inh: inhibitors of triacylglycerol accumulation | H9c2 cells, Nile Red lipid (TAG) fluorescence; cells loaded with 200 µM oleic acid | inhibition, % at 12.5 µM | hit rate 0.66% among 230,000;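 active = pattern-corrected inhibition of lipid staining of at least 50% with the nuclear-stain viability signal not falling by more than 50%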
CHT allo act: allosterically activates the human high affinity choline transporter; Q9GZV3; CHT-expressing cells, membrane potential dye, choline EC20; active compounds read high; LV-AA mutant CHT in HEK293 cells; B-score at 10 µM; hit rate 0.49% among 310,000; AID 488977;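 active = initial fluorescence not abnormally high and integrated response B-score, plate-corrected, over 3 SD above library mean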
Hits are given with their value; n = inactive; x = no result shown; ! = not active in a repeat. Compounds with a hit are over-represented: about 1.7% of the library has one in this group of screens.

SMILES	CHT block	MIN6 prolif	TAG inh	CHT allo act
CCCCCc1cc(=O)oc2c(C(CCN3CCCC(C)C3)c3ccc(N(C)C)cc3)c(OC)cc(OC)c12 (centres undefined)	n	n	107.4	n
CCn1cc(C(=O)NCCCOC)c(=O)c2cc(S(=O)(=O)N(C)C3CCCCC3)ccc21	n	n	n	n
CC1CCCCC1=NNC(=O)c1ccccc1 (centres undefined)	x	x	n	x
Cc1c(N(C)S(=O)(=O)c2ccc(Cl)c(C(=O)N3CCC(C(N)=O)CC3)c2)c(=O)n(-c2ccccc2)n1C	n	n	n	n
COc1ccc(C(=O)NNC(=O)c2ccccc2[N+](=O)[O-])cc1[N+](=O)[O-]	n	n	n	n
O=C(Nc1cc(-c2nc3ccccc3s2)ccc1Cl)c1ccc2c(c1)OCO2	n	n	x	n
Cc1cccc(NC(=O)c2ccccc2OCC(=O)N2CCCC2)c1C	n	n	x	n
C[C@@]12C(=O)Nc3cc(F)c(F)cc3C(=O)N1[C@H]1c3cc(Cl)ccc3OC[C@@H]1[C@@H]2c1ccccc1	x	n	63	x
COc1ccc(/C=C2/CCC(CN3CCOCC3)C2=O)cc1 (centres undefined)	x	x	73.5	x
O=C(CN(C(=O)CCC(=O)Nc1nccs1)c1cccc(F)c1)NCCc1ccccc1	n	n	x	n
Cc1ccc(NC(=O)NNS(=O)(=O)c2ccc(Br)cc2)cc1	n	n	n	n
CCN1CCN(C2=C(NS(=O)(=O)c3ccc(NC(C)=O)cc3)C(=O)c3ccccc3C2=O)CC1	n	n	x	n
CN(C)CCCN1c2ccccc2Sc2ccc(Cl)cc21	n	n	50.3!	n
NS(=O)(=O)c1ccc(CNC(=S)NC2CC2)cc1	n	n	n	n
COCCCNC(=O)c1nc2ccccc2c(=O)n1NC(=O)Nc1c(Cl)cccc1Cl	n	n	x	n
O=C(/C=C/c1cc([N+](=O)[O-])ccc1OC(F)F)Nc1cccc([N+](=O)[O-])c1	n	n	n	n
CCCCn1c(CCC(=O)O)nc2cc(S(=O)(=O)N(CC)CC)ccc21	n	n	n	n
CC(C)(C)N(Cc1ccc2c(c1)OCO2)C(=O)/C=C\S(=O)c1ccccc1 (centres undefined)	x	x	83	x
CCOC(=O)C1CCN(C(=O)c2cc3c(ccc4ccccc43)o2)CC1	n	n	x	n
O=C(Nc1cc2c(cc1Cl)-c1ccc([N+](=O)[O-])cc1C2=NO)C(F)(F)F	x	x	n	x
COc1ccccc1C1=NOC(COc2ccc3c(C)cc(=O)oc3c2)C1 (centres undefined)	-8.47	n	59.0	n
CCCCCCOC(=O)C[N+](C)(C)CCOC1CC2CCC1(C)C2(C)C (centres undefined)	n	n	n	8.53
CCCCN(CC)CCCNC(=S)Nc1ccc2nc(N3CCN(CC)CC3)cc(C)c2c1	-11	n	n	n
O=C(Nc1nc(-c2ccccn2)cs1)c1ccc(Cl)s1	n	n	54	n
CCc1ccc(O)c(CNCCNCc2cc(CC)ccc2O)c1	-6.8	n	x	n
SMILES	CHT block	MIN6 prolif	TAG inh	CHT allo act
Cc1cc(-c2ccc(/C=N/n3cnnc3)o2)c(C)c([N+](=O)[O-])c1	n	n	x	10.6
Nc1nc(CCl)nc(N(c2ccccc2)c2ccccc2)n1	n	n	80	n
COCCn1c(=NC(=O)C(C)(C)C)sc2cc([N+](=O)[O-])ccc21	n	n	n	n
CN(C)CCNc1ncnc2c1ncn2[C@H]1CN(Cc2ccc(-c3ccccc3)cc2)C[C@@H](CO)O1	x	x	n	x
Cc1onc(-c2c(F)cccc2Cl)c1C(=O)Nc1nnc(C(F)(F)F)s1	-8.7	n	n	n
O=C(O)CN1C(=O)/C(=C\c2cc([N+](=O)[O-])ccc2OCc2ccccc2Cl)SC1=S	-6.2	n	x	n
N#CC1=C(N)SC(N)=C(C#N)C1CCc1ccccc1	-6.05	n	n	n
O=[N+]([O-])c1cc(Cl)cc(/C=N/NC(=S)Nc2ccc(S(=O)(=O)N3CCOCC3)cc2)c1O	-8.8	n	n	n
CC(OC(=O)c1ccc(S(C)(=O)=O)c([N+](=O)[O-])c1)C(=O)NC1C2CC3CC(C2)CC1C3 (centres undefined)	x	x	65	x
COc1ccc(CCN=C(N)NS(=O)(=O)c2ccc(OC)cc2)cc1	n	n	n	n
CCn1cc(Br)c(C(=O)NC(=S)Nc2ccc(C(=O)OC)cc2)n1	n	n	x	n
O=C(c1ccccc1)c1ccc2nc(-c3ccc(NC(=O)c4ccccc4F)cc3)[nH]c2c1	n	n	58	n
O=C(Nc1ccncc1)Nc1ccncc1	n	n	n	10.1
O=C(OCCc1cc2ccccc2c(=O)o1)N1CCOCC1	x	n	n	x
CCN(CC)CCNC(=O)c1ccc2c(=O)n(C3CCCC3)c(=S)[nH]c2c1	-15.1	n	x	n
CC(C)CN1CCN(C(=O)COC(=O)c2ccc(S(C)(=O)=O)c([N+](=O)[O-])c2)CC1	x	x	65	x
COc1cc(/C=C2/C(=N)N3C(=NC2=O)SN=C3S(C)(=O)=O)ccc1OS(=O)(=O)c1ccccc1	-6.23	n	x	n
CC1(C(=O)Nc2cccc3cccnc23)CCN1Cc1ccc(-c2ccccc2)o1 (centres undefined)	x	x	n	x
Cc1nc2ccc(N=NN(C)C)cc2[nH]1	n	n	n	n
C[C@@H]1CN([C@@H](C)CO)C(=O)CCCn2nncc2CO[C@H]1CN(C)C(=O)c1ccc2ccn(C)c2c1	x	x	n	x
C[C@H](CO)N1C[C@H](C)[C@@H](CN(C)S(C)(=O)=O)Oc2ccc(NC(=O)c3ccncc3)cc2C1=O	x	n	n	x
S=C(NN=C(c1ccccc1)c1ccccn1)N(Cc1ccccn1)Cc1ccccn1	x	x	62.4	x
CCOC(=O)N1CCN(c2nc3ccc(C)cc3n3cnnc23)CC1	x	n	x	x
COc1cc2sc(-c3ccccc3OC)c(-c3ccc(OCCN4CCCCC4)cc3)c2cc1OC	x	n	81	x
O=C1/C(=N\S(=O)(=O)c2cccs2)C([n+]2cccc(Cc3ccccc3)c2)=C([O-])c2ccccc21	n	n	73.4	n
SMILES	CHT block	MIN6 prolif	TAG inh	CHT allo act
CC(=O)N1CCN(c2cc3c(cc2F)c(=O)c(C(=O)O)cn3C2CC2)CC1	n	n	n	n
COc1cc(CC(=O)OCC(=O)NCc2ccco2)cc(OC)c1OC	x	n	n	x
CCOc1ccc(CNC(=O)C2CCN(c3nn4c(=O)cc(C)nc4s3)CC2)cc1	n	n	x	n
c1ccc(C[n+]2cccc(-c3ccccc3)c2)cc1	n	n	x	n
O=C1NC(=Nc2ccccc2)c2c1cccc2[N+](=O)[O-]	n	0.0	x	n
Cn1c(=O)c2c(nc(CN3CCN(c4ccccc4)CC3)n2CCc2ccccc2)n(C)c1=O	n	n	n	n
O=C(CSc1nnc(-c2ccco2)o1)c1ccc[nH]1	n	n	n	n
N#C/C(=C(/O)c1ccc2c(c1)OCO2)c1nc2cc(C(F)(F)F)ccc2s1	-8.31	n	x	n
COc1ccc(NC(=O)c2cc3c(-c4ccc(OC)c(OC)c4)nn(C)c3s2)cc1OC	n	n	79.1	n
Cc1nc(NCCc2ccccc2)c2oc3ccccc3c2n1	n	n	n	6.3
CCC(C(=O)NC1CCCC1)N(Cc1ccco1)C(=O)CNS(=O)(=O)c1ccccc1 (centres undefined)	n	n	x	n
O=S(=O)(Cc1cc(Oc2ccccc2)nc(-c2ccccc2)n1)c1ccccc1	n	n	n	n
O=C1NC(=S)S/C1=C\C=C\c1ccc([N+](=O)[O-])o1	x	x	51	x
COc1cc(CNCCc2ccc(F)cc2)ccc1OCc1ccc(Cl)nc1	-5.85	n	x	n
Cc1ccc(N/C(=C\C(=O)c2ccccc2)C(=O)O)cc1	n	7.1	n	n

Compound activity: PubChem, several laboratories
